Source: PubChem BioAssay (NCI)
The panel holds about 83,000 compounds, 20% with a hit somewhere; the sample as a whole holds those more often.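 Method: cells in 96-well plates; compound added at one concentration; 48 h incubation; percent growth measured; values under 10 scored active.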 Unmarked numbers belong to inactive results. The source made the active and inactive calls.

System: A498 renal
Experiment: NCI-60 one-dose screen, 48 h (100 = growth as untreated, 0 = no growth, -100 = all killed)
Conditions: 10 µM
Experimental: Growth inhibition of the A498 human tumor cell line is measured as a screen for anti-cancer activity. Cells are grown in 96 well plates and exposed to the test compound for 48 hours. Compounds are tested at a single concentration, which is 10^-5 M for most compounds. The reported endpoint is percent growth (GI% or GIPRCNT), where numbers from 0 - 100% represent growth inhibition, and numbers from -100% - 0 represent cell death. For example, a value of 40 represents 60% growth inhibition. A value of 0 means no net growth occurred over the course of the experiment. A value of -40 indicates 40% of cells at the beginning of the experiment died by the end of the experiment. A value of -100 means all cells are dead at the end of the experiment.
NCI-60 Human Tumor Cell Lines Screen was performed using the standard one-dose NCI protocol, which is described in more detail at https://dtp.cancer.gov/discovery_development/nci-60/default.htm.
Compounds with GIPRCNT values below 10 were considered active. Activity score was based on GIPRCNT using the following formula: […]
Score is 0 for GIPRCNT values of 100 or above, 50 for GIPRCNT values of 0, and 100 for GIPRCNT values of -100.

Compound | growth
CCC(O)(CN)c1ccccc1 (stereo not given) | 86.7%
C[S+]1C=Cc2ccccc2C1c1ccc(Cl)cc1 (stereo not given) | 96%
CCOC(=O)CCC(NC(=O)C(Cc1ccc(N(CCCl)CCCl)cc1)NC=O)C(=O)OCC (stereo not given) | 128%
ClCCN(CCCl)Cc1ccc(Nc2ccnc3cc(Cl)ccc23)cc1 | 77.1%
COc1cc(/C=N/C2=C(C#N)C(c3ccco3)c3c(c4cc(C)ccc4oc3=O)O2)cc(OC)c1OC (stereo not given) | 86.6%
COc1ccc(N(CC(=O)NCCC[Te]c2ccccc2)C(=O)CNC(=O)OC(C)(C)C)cc1 | -16% (active)
O=C(CCCCCNC1=CC(=O)c2ccccc2C1=O)NCCC[Te]c1ccccc1 | -57.7% (active)
CC1=C(CN)C2=C(C)C3(CC3)[C@@](C)(O)C(=O)C2=C1 | 68.6%
CC1(C)N=C(N)N=C(N)N1c1ccc(OCCCNC(=O)Nc2ccc(S(=O)(=O)F)cc2)c(Cl)c1 | 85.3%
CCn1c2ccccc2c2cc(C(=O)c3cccc4c3CCCN4)ccc21 | 112%
CC(=O)O[C@H](C[C@H](C(C)C)N(C)C(=O)[C@@H](NC(=O)[C@H]1CCCCN1C)C(C)C)c1nc(C(=O)NC2CCC(C(=O)O)CC2)cs1 (stereo not given in full) | 35.8%
CC1(C)N=C(N)N=C(N)N1c1cccc(CCCCc2ccc(Cl)c(S(=O)(=O)F)c2)c1 | 86.1%
CC(=O)OC[C@]1(C)C=C2C(=O)[C@](C)(O)C3(CC3)C(C)=C2[C@H]1OC(=O)N(C)CCN(C)C(=O)OC(C)(C)C | -10.8% (active)
CN1C(=O)C(=Cc2cn(CCCCCCn3c4ccccc4c(=O)c4ccccc43)c3ccccc23)C(=O)N(C)C1=O | 110%
CC[C@H](C)[C@H](NC(=O)[C@H]1CCCCN1C)C(=O)N(C)[C@H](C[C@@H](O)c1nc(C(=O)N[C@@H](Cc2ccccc2)C[C@H](C)C(=O)O)cs1)C(C)C | 76.2%
COC(=O)[C@@H](C)C[C@H](Cc1ccc(F)cc1)NC(=O)c1csc([C@@H](C[C@H](C(C)C)N(C)C(=O)[C@@H](NC(=O)[C@H]2CCCCN2C)C(C)C)OC(C)=O)n1 | -3.94% (active)
C=CC12CCN(CC1)C(C(O)c1ccnc3ccc(OC)cc13)C2 (stereo not given) | 56.9%
COc1ccc2c(c1)c(-c1nc(-c3c[nH]c4ncccc34)cs1)cn2CCN1CCOCC1 | 71.7%
CCOC(=O)[C@@H](C)C[C@H](Cc1ccccc1)NC(=O)c1csc([C@@H](C[C@H](C(C)C)N(C)C(=O)CNC(=O)[C@H]2CCCCN2C)OC(C)=O)n1 | -3.32% (active)
CC(=O)Nc1nc2c(s1)CC[C@@]1(C)C2=CC[C@H]2[C@@H]3CC[C@H](O)[C@@]3(C)CC[C@@H]21 | 67.8%

Compound | growth
CCOC(=S)S[C@H]1C[C@@H]2[C@H](CC[C@]3(C)C(=O)CC[C@@H]23)[C@@]2(C)CCC(=O)C=C12 | 110%
CN(C)CC(C(=O)Cc1ccccc1)c1ccccc1 (stereo not given) | 90.5%
COc1cccc2c1c(C(=O)C(=O)Nc1cc(C)no1)cn2Cc1ccc(F)cc1 | 91.1%
O=C(CC1(O)C(=O)N(Cc2ccccc2)c2ccc(Br)cc21)c1ccc(C(=O)NCC2CCC3(CC2)OOC2(CCCCC2)OO3)cc1 (stereo not given) | -74% (active)
Clc1ccc2nnnn2n1 | 78.7%
COc1ccc(S(=O)(=O)N(Cc2ccc3c(c2)C=CC(C)(C)O3)c2ccccc2)cc1OC | 77.8%
O=NN1CCCc2cccc(O)c21 | 86.8%
CC12CCC3C(CCC4Cc5[nH]c6ccccc6c5CC43C)C1CCC2O (stereo not given) | 31.8%
COc1cc([N+](=O)[O-])c2nc(C)ccc2c1[N+](=O)[O-] | 121%
COC(C(=O)[C@@H](O)[C@@H](C)O)[C@@H]1Cc2cc3cc(O[C@H]4C[C@@H](O[C@H]5C[C@@H](O)[C@H](O)C(C)O5)[C@H](O)C(C)O4)c(C)c(O)c3c(O)c2C(=O)[C@H]1O[C@H]1C[C@@H](O[C@H]2C[C@@H](O[C@H]3C[C@@H](O)[C@@H](O)C(C)O3)[C@@H](O)C(C)O2)[C@H](O)C(C)O1 (stereo not given in full) | -39.9% (active)
COc1ccc([As]=[As]c2ccc(OC)c(NCS(=O)(=O)O)c2)cc1NCS(=O)(=O)O (stereo not given) | 20.9%
CCOC(=O)CCN(C)C1=Nc2ccc(Cl)cc2C(c2ccccc2)=[N+]([O-])C1 | 71.8%
Nc1ccc2c(c1)oc1ccccc12 | 103%
NC(=O)C(Br)c1ccccc1 (stereo not given) | 87.4%
CC(C)[C@@H]1NC(=O)[C@]2(C)CSC(=N2)c2csc(n2)CNC(=O)C[C@@H](/C=C/CCS)OC1=O | -74.8% (active)
COC(=O)CCc1c[nH]c2ccc(N(CCCl)CCCl)cc12 | 84.3%
COC(=O)[C@]12CCC(C)(C)C[C@H]1[C@H]1C(=O)C[C@@H]3[C@@]4(C)C[C@@]5(CC(C)(C)[C@@H]4CC[C@@]3(C)[C@]1(C)CC2)OO[C@@](C)(C(F)(F)F)O5 | 78.2%
CC1CCCC(C[N+](C)(C)C)C1=O (stereo not given) | 101%
O=c1[nH]cc(N(CCCl)CCCl)c(=O)[nH]1 | 101%
CC12CCC3C(CCC4=CC(=O)CCC43CF)C1CCC2=O (stereo not given) | 111%
